Screening results from PubChem.
Shown are actives, neighbours in structure and some others; about 0.85% of the full set was active somewhere.
CCT modulator = changes cytosolic chaperonin activity; purified chaperonin ATPase assay, HTRF ADP detection, 30 min; 0.3% of 360,000 active; activity change, % (concentration not given with the values), hits read low; in the data active = activity change below about -30%; also: % is scaled to controls: 0 for no effect and ±100 for the full control effect
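First, chaperonin was dispensed at 40 nM or 20 nM final depending on batch activity. Next, compounds were pinned at 76 uM and ATP added at 10 uM. After 30 min at 37 °C, ADP detection reagents ran 30 min at ambient temperature.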
Mm-Cpn inhibitor = inhibitors of Methanococcus maripaludis chaperonin TRiC (MmCpn). purified Mm-Cpn ATPase, ADP Transcreener TR-FRET. Potency, µM (highest dose often 76.9 µM), for inactives: at the top dose activity, negative = inhibition, most hits filed as inhibitors. 0.031% of 330,000 active. AID 504842; also: potency is read from the fitted curve at half-maximal effect; % is scaled to controls: 0 for no effect and ±100 for the full control effect; nearly all actives have a fitted effect of over 80% in size
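Measured: ADP formation by purified Mm-CPN. Conditions: 25 nM protein, 10 uM ATP, Tris pH 7.4 with Mg2+, K+ and DTT, 37°C for 30 min. Detection: Transcreener HTRF after 30 min at room temperature.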
pAkt inh = blocks phosphorylation of Akt. AID 651550. 0.32% of 360,000 active. activity change, % for hits at 50 µM. Neuro2A IGF-stimulated pAkt S473 HTRF, 20 min; stronger effect = lower value; in the data active = activity change below about -80%; inconclusive = mostly about -51% to -80%; also: % is scaled to controls: 0 for no effect and ±100 for the full control effect
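Neuro2A cells in DMEM with 0.5% FBS, overnight at 37 deg C, given compound at single 50 µM final, then IGF (6 nM final) for 20 min at 37 deg C. Lysed; phospho-Akt Ser473 by HTRF after 24 h, 665/615 ratio.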
GLS inhibitor = inhibitors of human glutaminase (GLS); GLS enzymatic activity, qHTS titration; Potency, µM (titrated, usually from 45.5 µM), for the others: at the top dose activity change, negative = inhibition, usual class: inhibitors; 0.21% of 410,000 active; also: potency is read from the fitted curve at half-maximal effect; % is scaled to controls: 0 for no effect and ±100 for the full control effect
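Two-point fluorescence kinetic (t0, 30 min RT) for hKGA; glutamate detected via glutamate oxidase–HRP–Amplex Red. Substrate: 1 mM L-glutamine solution; buffer 45 mM KH2PO4, pH 8.2.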
IDH1 R132H inh = blocks human mutant IDH1 R132H enzyme. O75874. IDH1-R132H enzyme, NADPH consumption, diaphorase/resazurin fluorescence. Potency, µM (highest dose often 76.6 µM), inactives show at the top dose activity change, negative = inhibition, hits mostly inhibitors. 0.093% of 390,000 active. AID 602179; also: potency is read from the fitted curve at half-maximal effect; % is scaled to controls: 0 for no effect and ±100 for the full control effect; nearly all actives have a fitted effect of over 65% in size
Target sequence (O75874 whole entry R132H, stated change not applied): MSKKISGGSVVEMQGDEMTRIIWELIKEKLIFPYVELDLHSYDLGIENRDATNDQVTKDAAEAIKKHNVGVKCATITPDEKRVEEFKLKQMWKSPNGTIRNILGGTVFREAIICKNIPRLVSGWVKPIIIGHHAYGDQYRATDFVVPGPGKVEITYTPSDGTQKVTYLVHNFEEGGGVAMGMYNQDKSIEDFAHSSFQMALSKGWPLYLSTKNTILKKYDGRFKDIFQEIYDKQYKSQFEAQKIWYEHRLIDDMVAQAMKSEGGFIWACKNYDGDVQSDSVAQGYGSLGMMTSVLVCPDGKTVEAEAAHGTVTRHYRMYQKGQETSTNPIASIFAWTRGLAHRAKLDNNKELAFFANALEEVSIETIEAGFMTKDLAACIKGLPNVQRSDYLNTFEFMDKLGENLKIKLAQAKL
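IDH1-R132H (0.5 ug/mL) preincubated 30 min with compound, then NADPH (0.016 mM) and alpha-KG (2 mM) added; 80 min at RT, pH 7.5. Remaining NADPH coupled via diaphorase/resazurin to fluorescence (540/590 nm); concentration-response curves normalized to no-enzyme control.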
Glioma ERSR ind = inducers of ER stress response in human glioma cells; U87-MG GRP78 promoter luciferase reporter, 16 h; Potency, µM, without a hit: at the highest dose activation, usual class: activators; 0.02% of 420,000 active; AID 602332; also: potency is read from the fitted curve at half-maximal effect; series mostly up to about 76 µM; % of control where 0% means no effect; nearly all actives have a fitted effect of over 35% in size
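ERSR induction read as luciferase luminescence (Bright-Glo, 10 min at room temperature) in stably transfected human U87-MG glioma cells exposed to compounds for 16 h, using GRP78 as sensor.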
The depositor's hits bear a star; i = inactive; ? = inconclusive; . = no result given. Unless noted, calls follow the shape of the dose curve; as a rule, active = well fitted curve in the direction sought with a large enough effect; inconclusive = small, poorly fitted or top-dose-only effect, or another doubt; inactive = no such curve, though single readings can be large; an effect the other way counts as inactive or inconclusive.

SMILES | CCT modulator | Mm-Cpn inhibitor | pAkt inh | GLS inhibitor | IDH1 R132H inh | Glioma ERSR ind
COc1ccc(NC(=O)CN2CCN(c3c(C)cc(C)cc3C)CC2)cc1 | -2 | -1% | i | 12% | -6% | -4%
O=C(N/N=C/c1cc2c(cc1Br)OCO2)c1ccccn1 | -2 | 0% | i | 6% | -3% | 0%
COc1ccccc1C1CN(CCNC(=O)c2cscn2)Cc2ccccc2O1 (configuration not stated) | . | . | . | . | . | 1%
CC1CCCCC12NC(=O)N(CC(=O)Nc1sc3c(c1C(N)=O)CCC3)C2=O (configuration not stated) | 4 | -2% | -120%* | 1% | 1% | 0%
CCOc1ccc(NC(=O)CN2CCN(CC(=O)Nc3ccc(F)cc3)CC2)cc1 | -7 | -4% | -117%* | -1% | -1% | 3%
COc1cc(/C=C2\SC(=S)N(C(C(=O)O)c3ccccc3)C2=O)cc(OC)c1OC (configuration not stated) | -3 | 3% | i | -9% | 2% | 32µM*
O=C(Nc1ccccc1C(=O)O)c1cc(S(=O)(=O)NCc2ccccc2)ccc1Cl | -60* | 1% | i | 9% | -3% | -4%
Cc1ccc(OCCSCc2nc3ccccc3[nH]2)cc1 | 0 | 1% | -98%* | 8% | 3% | 0%
COCCN1CCN(C(=O)c2cnn(-c3nccc(-c4ccco4)n3)c2C2CC2)CC1 | . | . | . | . | . | -5%
COc1cccc(CNC(=O)CSCc2cnn(-c3ccccc3)c2-n2cccc2)c1OC | -4 | 0% | -119%* | -3% | 3% | -3%
COc1cc(CNc2nc(C)c(-c3ccn(C4Cc5ccccc5C4)n3)s2)cc2c1OCO2 | . | . | . | . | . | -1%
NC(=S)NN=C1CSSC1 | 0 | . | i | 20% | 9% | 35µM*
O=C1CCCC/C1=C\Nc1ccc(O)cc1 | 2 | -13% | . | 58% | 16% | 2%
O=c1c(Cl)c(NCc2ccc(F)cc2)cnn1C12CC3CC(CC(C3)C1)C2 | -31* | -1% | i | -6% | -3% | -1%
CCOc1ccc(NC(=O)CN2CCN(CC(=O)c3ccc(OCC)cc3)CC2)cc1 | -3 | 0% | i | -3% | 2% | -6%
Cc1ccc(F)cc1S(=O)(=O)NCc1nc(N2CCCC2)c2cccc(C)c2n1 | . | . | . | . | . | -4%
COc1ccccc1C(=O)N[C@@H]1c2ccccc2C2(CCN(C(=O)c3ccnn3C)CC2)[C@H]1OC | . | . | . | . | . | 0%
CN(C)CC(C)(O)c1ccc2c(c1)CN(Cc1cnn(-c3ccccc3)c1)CCO2 (configuration not stated) | . | . | . | . | . | -3%
CC(C)N(C(=O)[C@H]1C[C@H](CC(=O)NC(C)(C)C)C(=O)N2CCc3c([nH]c4cc(-c5ccco5)ccc34)[C@]12C)C(C)C | -41* | -2% | i | 4% | -4% | 1%
CCC(NC(=O)c1ccc2nc(Cc3ccc(OC)cc3)oc2c1)c1ccncc1 (configuration not stated) | -84* | -1% | . | -1% | 6% | -4%
Cc1ccc(CN2C(=O)CCC2C(=O)NC(C)C)cc1 (configuration not stated) | 1 | -1% | -118%* | 4% | -5% | 5%
COc1cc(-c2cnc3ccccc3c2)cc2c1OCCN(C(=O)CCC(=O)c1ccc(F)cc1)C2 | . | . | . | . | . | -2%
c1ccc(NCc2cccnc2)cc1 | -121* | -1% | i | 28% | 5% | 0%
COc1ccc(/C=C2\CCn3c2nc2cc(C(=O)O)ccc2c3=O)cc1O | -2 | ? | i | 6.3µM* | 5% | -1%
CCOC(=O)C(CC)n1cnc2c(oc3ccccc32)c1=O (configuration not stated) | 1 | 0% | -113%* | 8% | 6% | -2%
SMILES | CCT modulator | Mm-Cpn inhibitor | pAkt inh | GLS inhibitor | IDH1 R132H inh | Glioma ERSR ind
Cc1ccc(C(=O)NNc2ncnc3c2cnn3C)cc1 | -2 | -2% | i | 5µM* | 2% | -9%
Cc1cccc(N(CC(=O)NC(C)C)C(=O)c2ccc(N3CCCC3)nc2)c1 | -35* | 2% | i | 18% | -1% | -9%
COc1ccc(OC)c(N2C(=O)[C@@H]3C(c4ccccc4Cl)=NO[C@@H]3C2=O)c1 | 2 | -10% | i | 11µM* | 7% | -6%
Cc1nc2c(=O)[nH]c(=S)[nH]c2[nH]c1=O | 1 | . | i | 6.3µM* | 3% | -7%
CCCCCn1c(=O)c2ccccc2n2c(=S)[nH]nc12 | -5 | -1% | i | -2% | -5% | 0%
COc1ccc(S(=O)(=O)NC2CCCCC2)cc1C | -2 | ? | i | 4% | 6% | 0%
Cc1cc2nc(-c3ccc(SCC(=O)N4CCN(C(=O)c5ccco5)CC4)nc3)[nH]c2cc1C | 3 | -4% | -94%* | -8% | 8% | 2%
O=C(NCCN1Cc2ccccc2OC(c2ccsc2)C1)c1ccc2[nH]ccc2c1 (configuration not stated) | . | . | . | . | . | -1%
O=C(NCc1ccccc1)C12CC3CC(CC(C3)C1)C2 | -1 | 3% | i | 3% | 1% | -3%
COc1cc(C)c(CN2C[C@H](Sc3nc4ccccc4[nH]3)C[C@H]2C(=O)N(C)C)cc1C | . | . | . | . | . | -6%
O=C(CN1C(=O)CCSc2ccccc21)NC1CCCCC1 | -36* | -1% | . | 1% | 11% | -4%
Cc1ccc(-n2nc(-c3ccco3)cc2C(=O)O)cc1 | 0 | -1% | i | 11µM* | -8% | 0%
COc1cc(C2c3c(-c4ccccc4)n[nH]c3C(=O)N2c2ccccc2)ccc1O (configuration not stated) | 0 | 1% | i | 10% | -15% | -4%
O=C(c1cc(-c2ccncc2)nc2ccc(Br)cc12)N1CCN(c2ccccn2)CC1 | -2 | . | -114%* | 0% | 0% | 2%
C#Cc1ccc([C@H]2C=C(C(=O)NCc3ccccc3)O[C@@H](OCC)[C@@H]2CCCO)cc1 | -68* | . | i | -1% | 14% | 1%
C=C1/C(=C\C=C2/CCC[C@@]3(C)[C@@H]([C@H](C)OCCC(C)(C)O)CC[C@@H]23)C[C@@H](O)C[C@@H]1O | . | . | . | -1% | . | -4%
